# “And” between values parts separate entries of the source, which are not always exact repeats. Equal entries are not always repeated. Records with an inconclusive call do not appear. Where a call stands in place of a potency, no number is given. The source made the active and inactive calls. Unless noted, the call rests on the fitted dose curve; in most records, active means well fitted curve in the direction sought with a large enough effect; inconclusive means small, poorly fitted or top-dose-only effect, or another doubt; inactive means no such curve, though single readings can be large; an effect the other way counts as inactive or inconclusive.
# Experiments:
# [1] = Cell Viability - BJ (AID 421; calls by dose curve;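 further: potency means the concentration at half of the fitted maximal effect; cells exposed to compound for 40 hours at 37 °C before readout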); conditions: BJ fibroblast viability, qHTS
# In short: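 Cytotoxicity as drop in intracellular ATP (CellTiter-Glo, 20 min RT) after 40 hr compound exposure of BJ fibroblasts at 37 °C. Titrations scaled between DMSO and 100 uM tamoxifen, Hill-fitted for AC50.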
# [2] = Cellular Toxicity (caspase-3) Mesangial (AID 660);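 further: combined caspase 3 and 7 activity read by Caspase-Glo luminescence; cells exposed to compound for 16 h before the caspase read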
# In short: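 Caspase 3/7 activation measured by Caspase-Glo 3/7 luminescence (20 min, room temperature) following 16 h exposure of mesangial cells (1000/well); AC50 from Hill-equation fit, normalized to DMSO and 100 uM tamoxifen.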
# [3] = Cellular Toxicity (caspase-3) Renal Proximal Tubule (AID 667); conditions: renal proximal tubule cells; at 91.7 µM (top of the series), primary cells freshly taken from rat, solvent-only wells 0%, staurosporine 100% unless noted;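 further: cells exposed to compound for 16 hours at 37 °C before detection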
# In short: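 AC50 derived by standard Hill fit of concentration-response data, normalized between DMSO basal and 10 uM staurosporine as 100% stimulation. Cells: primary rat kidney proximal tubule, 16 h treatment at 37 °C.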
# [4] = MultiTox-Fluor Cytotoxicity Assay - LYMP1-003 - Live Cells (AID 962);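 further: cytotoxic hits lower the live-cell protease signal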
# In short: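 Live-cell protease activity (GF-AFC substrate, 405/510 nm, 60 min at room temperature) after 16 h, 37 C compound exposure of human lymphoblastoid LYMP1-003 cells; concentration-response fitted to the Hill equation for AC50.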
# [5] = Cell Viability - LYMP2-015 (AID 971); further: nearly all actives have a fitted effect of over 55% in size
# In short: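 Cytotoxicity readout: decrease in intracellular ATP (CellTiter-Glo luminescence) in 2500 LYMP2-015 lymphoblastoid cells/well after 24 h compound exposure at 37 C. Concentration-response data fitted with the standard Hill equation to give AC50.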
# [6] = Cell Viability - LYMP2-022 (AID 987); further: nearly all actives have a fitted effect of over 55% in size
# In short: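 Cytotoxicity read as decreased cellular ATP (CellTiter-Glo luminescence, 30 min room temperature) after 24 hours compound exposure of 2500 lymphoblastoid LYMP2-022 cells/well at 37 C. Concentration-response data fitted with standard Hill equation for AC50.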
# [7] = target: Bile acid receptor (Homo sapiens) (UniProt Q96RI1); assay: qHTS assay for small molecule antagonists of farnesoid X receptor signaling (AID 588526; calls by dose curve)
# In short: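 Antagonist mode: titrated compounds tested against chenodeoxycholic acid stimulation (normalized to 50 uM CDCA and DMSO) in GeneBLAzer HEK293T cells for 16 h. Beta-lactamase read by CCF4 fluorescence; IC50 from Hill fits.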
# [8] = qHTS assay for small molecule activators of the nuclear factor-kappa B (NF-kB) signaling pathway (AID 651749; active means well fitted activation curve with a large enough effect in the signal ratio; the % refers to the signal ratio); conditions: NF-kB-bla ME-180 cells, beta-lactamase FRET ratio, 16 h; activation: stronger effect = higher value
# In short: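 In this qHTS format, compounds acting as activators increase NF-kB-driven beta-lactamase in ME-180 cells, measured as disrupted FRET after 16 hr exposure at 37C and 5% CO2.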
# [9] = Cell Viability - SK-N-SH (AID 435; calls by dose curve;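 further: potency means the concentration at half of the fitted maximal effect; compound exposure lasted 40 h at 37 °C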); conditions: SK-N-SH neuroblastoma cell viability qHTS
# In short: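 Luminescent ATP signal served as the viability read-out after 40 hours of compound treatment of human neuroblastoma SK-N-SH cells. Concentration-response data, scaled between DMSO and 100 uM tamoxifen, gave AC50 values by standard Hill modeling.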
# [10] = Cell Viability - LYMP1-003 - Assay at 24 hr (AID 963)
# In short: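 Concentration-response qHTS: ATP loss measured by CellTiter-Glo luminescence after 24 h compound exposure at 37 C. Cells were LYMP1-003 human lymphoblastoid, 2500 per well. AC50 derived via standard Hill equation modeling.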
# [11] = Cell Viability - LYMP2-010 (AID 981); further: nearly all actives have a fitted effect of over 55% in size
# In short: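 CellTiter-Glo ATP luminescence measured cytotoxicity after 24 h compound exposure at 37 C. LYMP2-010 cells were seeded at 2500/well, with tetraoctylammonium bromide as control; concentration-response curves gave AC50 values by the Hill equation.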
# [12] = target: Glucocorticoid receptor (Homo sapiens) (UniProt P04150); assay: qHTS assay for small molecule agonists of glucocorticoid receptor signaling (AID 588532; active means well fitted curve in the direction sought with a large enough effect in the signal ratio, with a control signal flat; the % refers to the signal ratio); conditions: HeLa MMTV-bla, beta-lactamase ratio, agonist, 18 h; stronger effect = higher value; percent of dexamethasone control, DMSO zero
# In short: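 HeLa GRE-bla reporter cells; 18 h compound exposure at 37 C; 2 h CCF4 loading at room temperature; fluorescence at 460 and 530 nm; EC50 by Hill equation.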
# [13] = target: Peroxisome proliferator-activated receptor gamma (Homo sapiens) (UniProt P37231); assay: qHTS assay for small molecule antagonists of peroxisome proliferator-activated receptor gamma signaling (AID 588537; active means well fitted inhibition curve with a large enough effect in the signal ratio, with a control signal flat, not every such curve was filed as active; the % refers to the signal ratio;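 further: reporter cells co-stimulated with 50 nM rosiglitazone agonist during compound treatment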)
# In short: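 Fluorescence at 460 and 530 nm (405 nm excitation) reported beta-lactamase cleavage of CCF4 after 2 h room-temperature loading. HEK293 reporter cells in 1% charcoal/dextran-treated FBS had received compound and rosiglitazone for 16 h.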
# [14] = target: Retinoic acid receptor RXR-alpha (Homo sapiens) (UniProt P19793); assay: qHTS assay for small molecule antagonists of retinoid X receptor alpha signaling (AID 588546; active means well fitted inhibition curve with a large enough effect in the signal ratio, with a control signal flat, not every such curve was filed as active; the % refers to the signal ratio;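 further: cells stimulated with 9-cis-retinoic acid as agonist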); conditions: HEK293T RXRa-UAS-bla, beta-lactamase ratio, antagonist mode
# In short: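 Beta-lactamase reporter inhibition, read as CCF4 fluorescence ratio (ex 405, em 460/530 nm) after 2 h at RT. HEK293T UAS-bla cells, 2500/well, were stimulated with 9-cis-RA at 500 or 100 nM final alongside test compound for 18 h at 37 C.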
# [15] = target: Peroxisome proliferator-activated receptor alpha (Homo sapiens) (UniProt Q07869); assay: qHTS assay for small molecule agonists of the peroxisome proliferator-activated receptor alpha (PPARalpha) signaling pathway (AID 651778); conditions: PathHunter PPARalpha complementation, chemiluminescence, 6 h; stronger effect = higher value
# In short: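 Enzyme-fragment complementation assay in which ligand-bound PPARalpha translocates and forms an active enzyme that generates chemiluminescence. Cells were plated overnight, exposed to compound for 6 hr at 37 C, and then given detection reagent for 60 min at room temperature.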
# [16] = qHTS assay for cell viability of the p53RE-bla HCT-116 cell line (AID 743292); further: nearly all actives have a fitted effect of over 55% in size
# In short: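 Compound-exposed HCT-116 (p53RE-bla) cells, 4,000 per well, were kept 16 h at 37 C following a 5 h preincubation. Cell number was estimated from total ATP by CellTiter-Glo luminescence read after 30 min at room temperature.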
# [17] = Cell Viability - LYMP2-001 (AID 921); further: nearly all actives have a fitted effect of over 70% in size
# In short: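 Steps: seed 2500 lymphoblastoid cells/well; 5 hr, 37 C; add compound; 24 hr, 37 C; CellTiter-Glo reagent, 30 min room temperature; read luminescence. Concentration-response modeled by Hill equation for AC50.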
# [18] = Cell Viability - LYMP2-012 (AID 982)
# [19] = qHTS assay for small molecule antagonists of peroxisome proliferator-activated receptor delta signaling (AID 588535); conditions: HEK293T PPARd-UAS-bla, beta-lactamase FRET ratio, 18 h; 460 nm channel;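 further: cells co-treated with a PPAR-delta agonist as stimulator during compound exposure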
# In short: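 Fluorescence from CCF4-loaded GeneBLAzer PPAR-delta-UAS-bla HEK293T cells (2 hrs RT loading) quantified reporter inhibition after an 18 hr, 37 C compound exposure across a titration.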
# Sequence of Bile acid receptor (Homo sapiens) (Q96RI1 whole entry, looked up): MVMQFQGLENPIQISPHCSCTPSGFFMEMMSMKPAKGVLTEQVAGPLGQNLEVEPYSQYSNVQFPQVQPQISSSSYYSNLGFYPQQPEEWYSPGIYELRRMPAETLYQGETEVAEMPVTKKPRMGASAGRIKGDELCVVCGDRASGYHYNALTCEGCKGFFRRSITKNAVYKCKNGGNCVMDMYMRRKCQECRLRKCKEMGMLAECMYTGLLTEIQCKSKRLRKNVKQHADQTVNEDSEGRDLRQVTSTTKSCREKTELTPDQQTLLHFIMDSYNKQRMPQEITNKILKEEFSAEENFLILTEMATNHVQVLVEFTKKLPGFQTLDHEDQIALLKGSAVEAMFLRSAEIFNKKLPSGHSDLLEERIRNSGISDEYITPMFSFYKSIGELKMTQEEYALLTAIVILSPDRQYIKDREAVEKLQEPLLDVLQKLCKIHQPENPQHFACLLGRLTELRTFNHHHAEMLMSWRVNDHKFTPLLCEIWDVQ
# Sequence of Peroxisome proliferator-activated receptor alpha (Homo sapiens) (Q07869 whole entry, looked up, the tested form may be a part): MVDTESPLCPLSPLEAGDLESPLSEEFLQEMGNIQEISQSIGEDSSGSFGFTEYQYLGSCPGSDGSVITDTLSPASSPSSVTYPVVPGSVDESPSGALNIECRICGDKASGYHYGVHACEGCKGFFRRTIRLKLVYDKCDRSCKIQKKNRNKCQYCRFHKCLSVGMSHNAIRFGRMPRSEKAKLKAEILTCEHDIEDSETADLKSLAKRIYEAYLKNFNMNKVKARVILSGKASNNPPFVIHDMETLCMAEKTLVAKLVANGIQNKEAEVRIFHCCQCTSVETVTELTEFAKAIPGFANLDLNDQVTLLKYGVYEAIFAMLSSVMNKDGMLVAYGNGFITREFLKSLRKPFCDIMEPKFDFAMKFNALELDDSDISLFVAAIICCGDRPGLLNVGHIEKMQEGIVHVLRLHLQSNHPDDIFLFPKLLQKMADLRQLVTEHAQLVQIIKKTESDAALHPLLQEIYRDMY
# Sequence of Peroxisome proliferator-activated receptor gamma (Homo sapiens) (P37231 whole entry, looked up): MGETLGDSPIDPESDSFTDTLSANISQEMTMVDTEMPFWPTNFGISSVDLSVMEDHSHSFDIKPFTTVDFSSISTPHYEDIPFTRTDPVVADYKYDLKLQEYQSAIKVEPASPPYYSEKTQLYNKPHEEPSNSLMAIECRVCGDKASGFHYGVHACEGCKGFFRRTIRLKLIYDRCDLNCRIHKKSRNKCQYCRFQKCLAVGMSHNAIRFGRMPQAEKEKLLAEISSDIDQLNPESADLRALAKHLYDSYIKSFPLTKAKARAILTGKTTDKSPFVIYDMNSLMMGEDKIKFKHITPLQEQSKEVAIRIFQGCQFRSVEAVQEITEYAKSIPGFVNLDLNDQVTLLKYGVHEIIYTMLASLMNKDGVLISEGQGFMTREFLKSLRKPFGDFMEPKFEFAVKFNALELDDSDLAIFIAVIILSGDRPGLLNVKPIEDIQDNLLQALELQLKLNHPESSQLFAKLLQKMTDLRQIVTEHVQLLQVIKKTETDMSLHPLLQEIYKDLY
# Sequence of Retinoic acid receptor RXR-alpha (Homo sapiens) (P19793 whole entry, looked up): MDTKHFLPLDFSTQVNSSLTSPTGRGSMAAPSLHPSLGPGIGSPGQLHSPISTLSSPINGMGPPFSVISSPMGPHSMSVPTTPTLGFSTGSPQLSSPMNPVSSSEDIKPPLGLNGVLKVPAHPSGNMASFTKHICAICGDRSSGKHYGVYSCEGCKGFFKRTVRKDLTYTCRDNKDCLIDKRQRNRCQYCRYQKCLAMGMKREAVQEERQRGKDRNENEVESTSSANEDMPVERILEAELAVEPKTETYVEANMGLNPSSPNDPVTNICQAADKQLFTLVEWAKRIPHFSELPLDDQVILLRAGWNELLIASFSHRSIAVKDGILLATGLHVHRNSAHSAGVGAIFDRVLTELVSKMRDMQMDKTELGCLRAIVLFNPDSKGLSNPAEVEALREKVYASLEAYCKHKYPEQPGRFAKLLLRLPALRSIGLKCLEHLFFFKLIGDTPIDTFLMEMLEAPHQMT
# Sequence of Glucocorticoid receptor (Homo sapiens) (P04150 whole entry, looked up): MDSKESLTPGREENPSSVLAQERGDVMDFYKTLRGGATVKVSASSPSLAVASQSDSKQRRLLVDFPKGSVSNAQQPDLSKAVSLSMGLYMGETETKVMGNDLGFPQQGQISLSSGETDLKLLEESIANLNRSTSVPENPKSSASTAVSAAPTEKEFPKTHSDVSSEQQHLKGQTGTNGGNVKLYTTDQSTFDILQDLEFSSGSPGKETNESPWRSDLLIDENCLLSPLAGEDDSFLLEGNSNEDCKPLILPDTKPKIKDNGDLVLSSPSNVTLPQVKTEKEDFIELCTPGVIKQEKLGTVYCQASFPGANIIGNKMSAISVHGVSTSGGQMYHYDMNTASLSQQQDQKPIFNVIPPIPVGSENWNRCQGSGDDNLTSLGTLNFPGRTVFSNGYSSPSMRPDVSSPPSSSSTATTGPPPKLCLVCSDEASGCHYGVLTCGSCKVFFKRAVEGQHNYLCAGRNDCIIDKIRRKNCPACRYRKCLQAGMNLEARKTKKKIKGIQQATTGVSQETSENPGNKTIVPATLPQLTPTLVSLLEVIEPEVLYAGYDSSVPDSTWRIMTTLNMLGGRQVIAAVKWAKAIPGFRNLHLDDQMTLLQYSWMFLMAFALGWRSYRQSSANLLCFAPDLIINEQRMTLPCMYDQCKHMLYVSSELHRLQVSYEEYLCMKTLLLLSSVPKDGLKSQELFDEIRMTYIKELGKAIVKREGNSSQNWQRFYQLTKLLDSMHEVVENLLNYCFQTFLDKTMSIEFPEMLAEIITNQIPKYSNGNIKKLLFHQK
SMILES,Potency [1],outcome [2],caspase-3 activation [3],Potency [4],Potency [5],Potency [6],outcome [7],activation [8],Potency [9],Potency [10],Potency [11],activation [12],Potency [13],max response [14],max response [15],Potency [16],Potency [17],Potency [18],max response [19]
c1ccc2c(c1)CCCC2,> 92 µM (inactive),inactive,-4.18% (inactive),inactive,inactive,inactive,inactive,-0.796% (inactive),–,–,–,–,–,–,–,–,–,–,–
Nc1c(Cl)c(Cl)nc(C(=O)O)c1Cl,> 92 µM (inactive),–,-0.472% (inactive),inactive,inactive,inactive,–,-0.763% (inactive) and -1.51% (inactive) and -1.13% (inactive),> 92 µM (inactive),inactive,inactive,-2.38% (inactive) and -16.4% (inactive) and -2.51% (inactive),inactive,-3.97% (inactive) and -1.67% (inactive) and -10.4% (inactive),0.0872% (inactive) and -2.27% (inactive) and -1.09% (inactive),inactive,–,–,–
Nc1ccccc1Cl,> 92 µM (inactive),inactive,–,inactive,–,–,inactive,0.524% (inactive),–,inactive,–,-0.0832% (inactive),–,–,-2.66% (inactive),–,inactive,inactive,6.02%
CC(C)(c1ccccc1)c1ccc(O)cc1,–,–,4.59% (inactive),inactive,–,–,inactive,-0.397% (inactive) and -3.49% (inactive),> 92 µM (inactive),–,–,–,–,-3.65% (inactive),-2.53% (inactive) and 0.007% (inactive),inactive,inactive,inactive,13%
Cc1ccc2ccccc2c1,> 92 µM (inactive),inactive,18.4% (inactive),inactive,inactive,–,inactive,-0.574% (inactive),–,inactive,–,–,inactive,–,–,–,inactive,inactive,14.3%
C=CCOC(C)=O,–,inactive,–,–,inactive,–,inactive,-0.256% (inactive),> 92 µM (inactive),–,–,10.3% (inactive),–,–,7.33% (inactive),inactive,inactive,inactive,–
ClC(Cl)(Cl)c1ccccc1,> 92 µM (inactive),inactive,-4.62% (inactive) and -2.75% (inactive),–,–,–,inactive,–,–,inactive,inactive,-6.79% (inactive) and 7.81% (inactive),–,9.82% (inactive) and 8.91% (inactive),-2.9% (inactive) and -5.05% (inactive),–,–,–,32% and 10.5%
C=CC(=O)OCC,–,inactive,-0.996% (inactive),inactive,–,inactive,inactive,–,> 92 µM (inactive),–,inactive,2.08% (inactive),inactive,4.16% (inactive),–,inactive,inactive,inactive,26.1%
Oc1ccc(Cl)cc1Cl,> 92 µM (inactive),–,–,inactive,inactive,inactive,inactive,–,–,inactive,inactive,–,inactive,-2.36% (inactive) and -1.51% (inactive),–,–,inactive,inactive,0.988%
CCSC(=O)Cl,> 92 µM (inactive),inactive,–,inactive,–,inactive,inactive,-1.04% (inactive),–,–,–,–,inactive,1.25% (inactive),–,inactive,–,inactive,–
CCCCCCCC(=O)Cl,> 92 µM (inactive),inactive,8.29% (inactive),–,inactive,–,inactive,-0.835% (inactive),–,inactive,inactive,5.97% (inactive),–,17.7% (inactive),–,inactive,inactive,inactive,–
Cc1ccc(O)c(C)c1,> 92 µM (inactive),inactive,–,inactive,–,–,–,0.131% (inactive) and -0.324% (inactive) and 1.7% (inactive),> 92 µM (inactive),inactive,–,12.9% (inactive) and 20.9% (inactive),inactive,0.533% (inactive) and 0.504% (inactive) and 10.6% (inactive),–,–,inactive,–,-17.8% and 29.7%
c1ccc(OP(Oc2ccccc2)Oc2ccccc2)cc1,> 92 µM (inactive),inactive,–,–,inactive,–,–,-3.6% (inactive) and -0.416% (inactive),–,inactive,inactive,10.9% (inactive) and -3.42% (inactive),inactive,4.67% (inactive) and -4.17% (inactive),–,inactive,–,inactive,–

# Source: PubChem BioAssay (NCATS)
